Where “and” joins values, the source holds several entries; their conditions need not be identical. Identical values can stand only once. More than one record can exist for a structure, and the calls need not agree. Calls of active or inactive are those of the source. The calls were made as follows: active = hit-call score of the fitted dose curve at least 0.9, where 1 is the maximum; inactive = score below 0.9.
Legend:
[1] = CCTE_Shafer_MEA_dev_correlation_coefficient_mean: CCTE's Neural Network Formation Assay for Mean Correlation Coefficient, Shafer Lab (AID 2284093);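 as to AC50: well mean pairwise spike train correlation integrated as AUC over recording days 5 to 12; potency fitted for loss of correlation relative to DMSO vehicle wells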
Outline: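 Read-out: well-mean correlation coefficient of spike trains between electrode pairs, collapsed over four recording days as trapezoidal area-under-the-curve. Developing rat cortical neuron networks grown on MEAs received test chemical continuously from plating.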

[2] = UKN2_HCS_IMR90_neural_migration: University of Konstanz (UKN) Leist Lab Neural Crest Cell Migration Assay in human induced IMR90 Pluripotent Stem Cells (UKN2) (AID 2284204); settings: actives raise or lower the signal
Outline: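 Stopper-exclusion migration (cMINC), human iPSC-derived neural crest cells; N2-S + EGF/FGF; compound added 24 h post-stopper removal, 24 h exposure. Readout: calcein-AM/Hoechst 30 min, HCS fluorescence imaging; bidirectional fitting, DMSO baseline.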

[3] = IUF_NPC1b_proliferation_BrdU_72hr: Leibniz Research Institute for Environmental Medicine (IUF) 72-hour Neural Progenitor Cell Bromodeoxyuridine (BrdU) Proliferation Assay (NPC1b) (AID 2284207)
Outline: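 Luminescent BrdU ELISA measured DNA synthesis during the last 16 h of a 72 h exposure of primary human neural progenitor spheres grown with EGF and FGF. Signal was fitted relative to DMSO controls.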

[4] = IUF_NPC1a_proliferation_area_72hr: Leibniz Research Institute for Environmental Medicine (IUF) 72-hour Neural Progenitor Cell Proliferation Area Assay (NPC1a) (AID 2284208)
Outline: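 Read-out: increase in sphere area over 72 h by automated phase-contrast imaging, fitted in positive direction versus DMSO baseline. One hNPC sphere (0.25-0.35 mm) per well in EGF/FGF medium; growth-factor withdrawal served as positive control.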

[5] = IUF_NPC1_viability_72hr: Viability Assessment at 72 hours in the Leibniz Research Institute for Environmental Medicine (IUF) Neural Progenitor Cell Proliferation Assay (NPC1) (AID 2284209)
Outline: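 Spheres of primary human neural progenitors were plated singly in proliferation medium and treated for 72 h. Mitochondrial reduction of resazurin was then measured by fluorescence and analysed against DMSO controls.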

[6] = CCTE_Mundy_HCI_Cortical_Synap_Neur_Matur_NeuriteSpotCountPerNeuriteLength: CCTE's Synaptogenesis and Neurite Maturation Assay in rat cortical cells for Neurite Spot Count per Neurite Length, Mundy Lab (AID 2284210)
Outline: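 Read-out: synaptophysin puncta counted along MAP2-stained neurites, normalised to neurite length, by automated high-content imaging. Rat cortical cells; AraC DIV 5; chemical dosing DIV 7; termination DIV 12. DMSO baseline.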

[7] = CCTE_Mundy_HCI_Cortical_Synap_Neur_Matur_BPCount: CCTE's Synaptogenesis and Neurite Maturation Assay in rat cortical cells for Branch Point Count, Mundy Lab (AID 2284211)
Outline: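 HCI read-out of branch points from MAP2/synaptophysin/Hoechst immunofluorescence; rat cortical cultures, AraC DIV 5, dosing DIV 7, fixed DIV 12; fit in positive direction vs DMSO baseline.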

[8] = CCTE_Mundy_HCI_Cortical_NOG_NeuriteCount: CCTE's Neurite Outgrowth Assay in rat cortical cells for Neurite Count, Mundy Lab (AID 2284212);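 also: cells fixed about two days after chemical exposure began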
Outline: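 Rat cortical primary cells; compound added 2 h post-plating, 1/10 dilution of working solution. Anti-betaIII-tubulin/AF488 ICC; ArrayScan neurite count vs DMSO.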

[9] = CCTE_Mundy_HCI_Cortical_NOG_NeuriteLength: CCTE's Neurite Outgrowth Assay in rat cortical cells for Neurite Length, Mundy Lab (AID 2284213);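 as to AC50: neurites imaged about 48 to 50 h after chemical exposure began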
Outline: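 First, rat primary cortical cells were plated and, 2 h later, given test chemical as a 1/10 dilution. Finally, βIII-tubulin immunostaining enabled automated imaging of neurite length.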

[10] = CCTE_Mundy_HCI_Cortical_Synap_Neur_Matur_NeuriteLength: CCTE's Synaptogenesis and Neurite Maturation Assay in rat cortical cells for Neurite Length, Mundy Lab (AID 2284214)
Outline: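 Cultures of rat primary cortical cells received chemical at DIV 7 and were fixed at DIV 12, after glial arrest with AraC at DIV 5. Neurite length was measured by automated imaging of MAP2 immunofluorescence.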

[11] = CCTE_Mundy_HCI_Cortical_Synap_Neur_Matur_NeuriteSpotCountPerNeuron: CCTE's Synaptogenesis and Neurite Maturation Assay in rat cortical cells for Neurite Spot Count per Neuron Count, Mundy Lab (AID 2284215)
Outline: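 Rat primary cortical cells received AraC at DIV 5, then chemicals with a media change at DIV 7, and were fixed at DIV 12. Synaptophysin puncta on MAP2-stained neurites per neuron were counted by high-content imaging, fitted relative to DMSO.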

[12] = CCTE_Mundy_HCI_Cortical_Synap_Neur_Matur_SynapseCount: CCTE's Synaptogenesis and Neurite Maturation Assay in rat cortical cells for Synapse Count, Mundy Lab (AID 2284218)
Outline: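 Cells were plated, allowed 2 hr to attach, treated with AraC at DIV 5, then exposed to chemicals from DIV 7 until DIV 12. After fixation and MAP2/synaptophysin immunolabelling, synapses per neuron were quantified by automated imaging against DMSO.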

[13] = CCTE_Mundy_HCI_Cortical_Synap_Neur_Matur_NeuriteCount: CCTE's Synaptogenesis and Neurite Maturation Assay in rat cortical cells for Neurite Count, Mundy Lab (AID 2284222)
Outline: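 Chemical exposure runs DIV 7–12 in rat cortical cultures, glia suppressed by AraC at DIV 5; measurement is at DIV 12. Imaging-derived neurite counts are fitted against DMSO baseline.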

[14] = CCTE_Mundy_HCI_Cortical_Synap_Neur_Matur_CellBodySpotCount: CCTE's Synaptogenesis and Neurite Maturation Assay in rat cortical cells for Cell Body Spot Count, Mundy Lab (AID 2284223)
Outline: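 Rat primary cortical cultures received AraC at DIV 5 to arrest glia, were dosed with chemical at DIV 7 with media change, and were fixed at DIV 12 (288.33 h). Synaptophysin puncta on MAP2-positive cell bodies per neuron were counted by high-content imaging versus DMSO.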

Measured: AC50

COC(=O)N(C(=O)N1CO[C@@]2(C(=O)OC)Cc3cc(Cl)ccc3C2=N1)c1ccc(OC(F)(F)F)cc1
active: [1] 15 µM | [3] 483 nM
inactive: all other assays above

CCCN(CC)CC1COC2(CCC(C(C)(C)C)CC2)O1 (stereo not drawn)
active: [1] 0.281 µM

C=C(C)CN(CC)c1c([N+](=O)[O-])cc(C(F)(F)F)cc1[N+](=O)[O-]
active: [1] 14 µM | [3] 92800 nM | [6] 6.36 µM | [7] 6.23 µM | [8] 65.1 µM | [9] 32.4 µM | [10] 5.64 µM | [11] 6.14 µM | [12] 4.72 µM | [13] 7.75 µM | [14] 5.33 µM
inactive: [2] | [4] | [5]

Cc1c(COC(=O)[C@@H]2[C@H](/C=C(\Cl)C(F)(F)F)C2(C)C)cccc1-c1ccccc1
inactive: [2] | [4] | [5]
active: [1] 395 nM and 497 nM | [3] 970 nM | [6] 3.2 µM | [7] 2.71 µM | [8] 27.8 µM | [9] 26.9 µM | [10] 3.7 µM | [11] 3.15 µM | [12] 3.14 µM | [13] 5.03 µM | [14] 3.12 µM

O=C(Nc1ccccc1-c1ccc(Cl)cc1)c1cccnc1Cl
inactive: [1] | [2] | [3] | [4] | [5] | [6] | [7] | [8] | [9] | [10] | [11] | [12] | [13] | [14]
active: [1] 9.92 µM
